# SRC2 inh = inhibits human steroid receptor coactivator 2. HEK293 GAL4-SRC2 luciferase reporter, luminescence. inhibition, % at 9 µM. 0.17% of 370,000 active. Q15596. AID 651957;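 active = inhibition above the mean inhibition of all tested compounds plus 3 SD, set per campaign, cut at about 52% in these data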;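 also: 0% = DMSO treated cells and 100% = cells given Gossypol at 36 µM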
# SRC1 inh = inhibits human SRC1 coactivator; Q15788; HEK293 GAL4-SRC1 luciferase reporter, luminescence; inhibition, % at 3.6 µM; 0.12% of 360,000 active; AID 588354;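 active = inhibition above the campaign mean plus 3 SD, with each screening campaign given its own cutoff, cut at about 60% in these data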;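 also: 0% = DMSO treated cells and 100% = gossypol at 36 µM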
# NCOA3 inh = human NCOA3 inhibition | inhibition, % at 3.6 µM | 0.17% of 360,000 active | HEK293 GAL4-SRC3 luciferase reporter, luminescence;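 active = inhibition above a per-campaign cutoff, the mean of all compounds plus 3 SD, cut at about 60% in these data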;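 also: 0% = DMSO-treated cells and 100% = gossypol-treated cells at 36 µM; higher means less SRC3-driven luciferase light from the GAL4 reporter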
# Target sequence (Q9Y6Q9 whole entry, looked up, the tested form may be a part): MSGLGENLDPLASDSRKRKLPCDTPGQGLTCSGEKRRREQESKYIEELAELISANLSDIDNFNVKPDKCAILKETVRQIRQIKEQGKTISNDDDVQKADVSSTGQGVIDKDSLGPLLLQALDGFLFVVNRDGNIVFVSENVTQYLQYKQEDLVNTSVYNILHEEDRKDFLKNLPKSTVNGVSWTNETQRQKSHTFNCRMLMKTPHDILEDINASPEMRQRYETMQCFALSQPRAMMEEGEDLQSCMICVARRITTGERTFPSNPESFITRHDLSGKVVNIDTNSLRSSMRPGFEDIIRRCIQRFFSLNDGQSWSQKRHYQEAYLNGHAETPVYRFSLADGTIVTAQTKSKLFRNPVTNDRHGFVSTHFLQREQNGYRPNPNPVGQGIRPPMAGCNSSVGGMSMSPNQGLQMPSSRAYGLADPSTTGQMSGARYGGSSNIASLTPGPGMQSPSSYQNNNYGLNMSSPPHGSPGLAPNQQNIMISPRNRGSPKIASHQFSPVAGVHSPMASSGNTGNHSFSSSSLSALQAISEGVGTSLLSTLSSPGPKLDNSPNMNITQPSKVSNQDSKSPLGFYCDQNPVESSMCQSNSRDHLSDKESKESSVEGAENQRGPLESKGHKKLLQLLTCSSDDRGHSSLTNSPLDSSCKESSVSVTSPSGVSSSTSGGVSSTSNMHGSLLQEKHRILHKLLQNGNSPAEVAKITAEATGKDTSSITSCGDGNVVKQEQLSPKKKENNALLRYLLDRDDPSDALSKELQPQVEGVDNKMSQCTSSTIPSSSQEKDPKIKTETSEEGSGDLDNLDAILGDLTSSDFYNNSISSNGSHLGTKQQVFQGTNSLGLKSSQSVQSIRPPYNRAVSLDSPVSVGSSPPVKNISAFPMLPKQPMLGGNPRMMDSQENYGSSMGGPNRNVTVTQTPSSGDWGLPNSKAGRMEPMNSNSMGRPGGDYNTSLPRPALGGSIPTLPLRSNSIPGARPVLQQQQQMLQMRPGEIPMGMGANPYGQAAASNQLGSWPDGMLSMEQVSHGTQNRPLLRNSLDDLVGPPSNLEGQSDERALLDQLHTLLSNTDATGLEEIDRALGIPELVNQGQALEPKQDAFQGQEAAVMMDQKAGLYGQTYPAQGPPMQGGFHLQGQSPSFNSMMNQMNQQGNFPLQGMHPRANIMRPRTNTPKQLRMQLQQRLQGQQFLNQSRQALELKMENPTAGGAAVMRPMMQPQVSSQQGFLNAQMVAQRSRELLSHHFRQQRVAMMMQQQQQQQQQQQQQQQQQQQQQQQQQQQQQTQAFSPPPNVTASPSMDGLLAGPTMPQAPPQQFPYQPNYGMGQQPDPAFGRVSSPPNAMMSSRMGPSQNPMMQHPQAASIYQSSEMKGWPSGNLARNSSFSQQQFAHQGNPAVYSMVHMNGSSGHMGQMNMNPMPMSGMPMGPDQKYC
# NR2F2 inh = NR2F2 (human) inhibition, primary screen. P24468. HEK293T NGFI-A luciferase reporter, luminescence. inhibition, % at 8.6 µM. 0.7% of 370,000 active. AID 686940;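 active = inhibition above a per-plate cutoff, mean inhibition of test wells between control levels plus 3 SD, cut at about 38% in these data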;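 also: cells cotransfected with COUP-TFII expression vector driving the NGFI-A reporter; 0% = median of COUP-TF2 test wells and 100% = reporter-only cells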
# Gli-Sufu block = blocks Gli-Sufu signaling in a luciferase reporter; Sufu-KO-LIGHT fibroblasts, Gli luciferase reporter luminescence; inhibition, % at 5 µM; 0.74% of 340,000 active; AID 588413;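 active = inhibition above about 55%, limit read from the data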;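 also: 0% = DMSO-treated cells and 100% = wells with medium but no cells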
# LRH-1 inv ag = suppresses constitutive activity of human LRH-1; HEK293T StAR-luciferase reporter, LRH-1 transfected, 24 h; 0.13% of 360,000 active; inhibition, % at 3.6 µM; AID 602396;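 active = inhibition above the mean inhibition of all tested compounds plus 3 SD, cut at about 73% in these data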;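 also: 0% = DMSO wells and 100% = reporter-only cells lacking LRH-1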
# Gli-Sufu confirm = confirmation of Gli-SUFU pathway antagonists; 40% of 2,500 active; Sufu-KO-LIGHT cells, Gli luciferase reporter, luminescence; shares compounds with Gli-Sufu block; inhibition, % at 5 µM;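 active = mean inhibition at 5 µM reaching about 45%, limit read from the data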;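 also: plate controls were DMSO-treated cells for no effect and wells lacking cells for full effect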
# SufuKO cytotox = counter-screen for Gli-SUFU antagonists: cytotoxicity. shares compounds with Gli-Sufu block. Sufu-KO-LIGHT cells cytotoxicity, ATP luminescence. cytotoxicity, % at 5 µM. 32% of 2,500 active;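 active = mean cytotoxicity at 5 µM above about 25%, limit read from the data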;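 also: cells exposed to compound overnight for roughly 16 to 18 hours; plate controls were DMSO wells with cells for no effect and medium without cells for full effect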
# Wnt3a counter = counter-screen for Gli-SUFU antagonists: Wnt3a reporter inhibition; Wnt-LIGHT cells, Wnt3a-driven luciferase reporter, luminescence; inhibition, % at 6.25 µM; AID 651995; shares compounds with Gli-Sufu block; 20% of 2,500 active;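 active = mean inhibition above about 25%, limit read from the data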
# * = called active by the depositor; nt = not tested or not shown. Shown are actives, neighbours in structure and some others; about 1.3% of the full set was active somewhere.
SMILES,SRC2 inh,SRC1 inh,NCOA3 inh,NR2F2 inh,Gli-Sufu block,LRH-1 inv ag,Gli-Sufu confirm,SufuKO cytotox,Wnt3a counter
Cc1ccc(S(=O)(=O)N2CCN(C(=O)C3CCN(c4ncnc5sc(C)c(C)c45)CC3)CC2)c(C)c1,-12,-11,-1,-3,67*,17,60*,6,-42
Nc1cc(N)c(OCC(F)(F)F)cc1OCC(F)(F)F,nt,5,-3,nt,68*,-4,23,2,24
Cn1c(SCC(=O)NCc2ccc3c(c2)OCO3)ncc(C(=O)Nc2ccc(F)cc2)c1=O,-49,-12,-8,-15,14,11,nt,nt,nt
CCCCCc1nc2c(=O)n(C)c3ccccc3c2o1,-56,-19,13,-10,76*,-17,3,5,-52
O=C1c2cccc(O)c2C(=O)c2c(O)cc(CO)cc21,nt,nt,nt,nt,1,nt,nt,nt,nt
Cn1c(N)c(C(=O)COC(=O)C2(c3cccc(F)c3)CCCC2)c(=O)n(C)c1=O,17,5,10,11,99*,-3,15,2,-7
CCOC(=O)C(C)Oc1cccc2c(=O)n(CC(=O)NCc3ccccc3)ccc12 (centres undefined),22,-3,24,-69,58*,16,48*,55*,6
COc1ccc(S(=O)(=O)NCC2CCCN(Cc3ccc(OC)cc3F)C2)cc1 (centres undefined),-6,-17,2,-9,60*,9,26,-5,-15
COc1cc(/C=C2/NC(=O)N(c3cccc(Cl)c3)C2=O)ccc1O,16,-38,-20,1,75*,-54,80*,23,46*
O=C(OCc1ccccc1)[C@H](Cc1ccccc1)NC(=O)[C@@H]1CC=C[C@@H]2CCN(CCc3ccccc3)C(=O)[C@@H]21,nt,nt,nt,-18,nt,nt,nt,nt,nt
CCOc1ccc(S(=O)(=O)N(C)c2ccc(OCC(=O)NCc3ccco3)cc2)cc1,-4,-8,-45,-2,95*,-17,10,3,-30
C[N+](C)(CCOc1ccccc1)Cc1ccccc1,6,-1,-1,10,10,13,nt,nt,nt
COc1ccc(S[C@]2(C(=O)N3CCCC3)CC(=O)N(C(=O)c3ccccc3)[C@@H]2c2ccc(OC)cc2)cc1,22,nt,nt,16,nt,nt,nt,nt,nt
COc1ccc(N(Cc2ccccc2)C(=O)CSc2nnc(Cn3nnc4ccccc43)o2)cc1,-2,-33,24,12,5,10,nt,nt,nt
BrC(=C\c1ccccc1)/C=N/Nc1nc2ccccc2[nH]1,-21,-21,-35,-39,51,-41,-11,3,-142
Cc1ccc(-c2cnc(-c3ccncc3)o2)cc1,-18,-71,-72,-49,-74,-78,nt,nt,nt
CC(C)Oc1ccc(CCNC(=O)C2CCC(=O)N(Cc3cccc(F)c3)C2)cc1 (centres undefined),1,-19,-9,-18,57*,-16,11,-9,-54
C(#CC1=CCCCC1)CNCC1CC1,-26,nt,nt,-20,nt,nt,nt,nt,nt
Cc1ccc(C(=O)Oc2coc(CSc3ncccn3)cc2=O)cc1[N+](=O)[O-],nt,nt,nt,4,nt,nt,nt,nt,nt
COc1cc(C(=O)NC2CCCCN(C(C)C)C2=O)cc(OC)c1OC (centres undefined),-10,nt,nt,8,nt,nt,nt,nt,nt
COc1ccc(S(=O)(=O)N2CCN(Cc3cccc(OC)c3)CC2)cc1,4,8,6,8,62*,0,23,-3,8
CC(C)C[C@H]1COc2cccc(F)c2S(=O)(=O)N1Cc1cn(CCC2OCCO2)nn1,17,nt,nt,8,nt,nt,nt,nt,nt
CC(C)N1C(=O)S/C(=C/c2ccc(Sc3nc4ccccc4[nH]3)o2)C1=O,14,10,19,4,38,2,nt,nt,nt
CC(=O)c1ccc(NC(=S)N2CCN(C(=S)Nc3ccc(C(C)=O)cc3)C(C)C2)cc1 (centres undefined),9,-1,4,-5,58*,7,9,31*,-10
CCN(CC)C(=O)CSc1nnc(-c2ccc(C(C)(C)C)cc2)n1Cc1ccco1,5,nt,nt,24,nt,nt,nt,nt,nt
SMILES,SRC2 inh,SRC1 inh,NCOA3 inh,NR2F2 inh,Gli-Sufu block,LRH-1 inv ag,Gli-Sufu confirm,SufuKO cytotox,Wnt3a counter
COc1ccc(CNC(=O)O[C@H]2CC[C@@]34CCCN3C(=O)CCC[C@H]4[C@H]2C)cc1,nt,nt,nt,8,nt,nt,nt,nt,nt
O=C(N[C@@H]1C/C=C\C[C@@H](CC(=O)N(CCO)Cc2ccccc2)C(=O)NC[C@H](c2ccccc2)OC1=O)OCC1c2ccccc2-c2ccccc21,-28,-16,-4,2,59*,-20,62*,23,16
Cc1ccc(C)[n+](CC(=O)c2ccc(-c3ccccc3)cc2)c1,-6,4,10,1,56*,18,36,16,-21
CCCCCCCCN1CCS(=O)(=O)N(Cc2ccc(F)cc2)C(C(=O)OC)C1 (centres undefined),22,nt,nt,13,nt,nt,nt,nt,nt
CC(C)[C@H](NC(N)=O)C(=O)Nc1ccc(F)c(Cl)c1,9,-8,23,10,53,-15,4,1,-6
c1cc2c(cc1CN1CCN(C3CCCCCC3)CC1)OCO2,8,-21,3,-20,10,-10,nt,nt,nt
CCc1c(C)nc2cc(-c3ccc(OC)c(OC)c3)nn2c1N1CCCC1,-9,2,0,-7,54,-2,55*,33*,6
Cc1ccc(CNC(=O)CCS(=O)(=O)Cc2ccc(C)cc2)cc1,2,-1,7,8,51,-14,24,1,10
COc1cc(/C=N/N(CCO)C2=NS(=O)(=O)c3ccccc32)cc(OC)c1OC,-19,2,-16,5,38,-1,nt,nt,nt
CC(=O)Nc1ccc(N/C(N)=N/c2nc(C)cc(C)n2)cc1,-3,-11,15,-7,13,24,nt,nt,nt
Cc1ccc(NC(=O)Cn2nc(-c3ccccc3Cl)ccc2=O)c(Br)c1,-33,-10,-13,-5,57*,-3,14,20,-7
Cc1cc(C)c(C(N)=O)c(SCC(=O)c2cc(C)n(-c3cc(C)on3)c2C)n1,25,5,28,9,51,13,60*,33*,13
C[C@@H]1OCN(C)[C@H]2C[C@H]3c4[nH]c5cccc(-c6ccccc6)c5c4CCN3C[C@@H]12,-21,nt,nt,-2,nt,nt,nt,nt,nt

# Assay outcomes: PubChem BioAssay, several laboratories
